Here are results for 9 compounds from PubChem BioAssay (NCI).

Test in all cases: NCI-60 one-dose screen, 48 h (100 = growth as untreated, 0 = no growth, -100 = all killed)
Settings in all cases: 10 µM unless noted

Assay [1] has as its system HT29 colon.
Assay [2] has as its system SNB-75 CNS.
Assay [3] relates to SNB-19 CNS.
Assay [4] concerns U251 CNS.
The subject of assay [5] is PC-3 prostate.
Assay [6] has as its system SK-MEL-5 melanoma.
Assay [7] concerns UACC-62 melanoma.
In assay [8] the test system is LOX IMVI melanoma.
For assay [9], the system named is SK-MEL-28 melanoma.
In assay [10] the test system is EKVX NSCLC.
The subject of assay [11] is SN12C renal.
The subject of assay [12] is UO-31 renal.
The subject of assay [13] is TK-10 renal.
Assay [14] deals with ACHN renal.
Assay [15] concerns CAKI-1 renal.
For assay [16], the system named is A498 renal.
In assay [17] the test system is CCRF-CEM leukemia.
Assay [18] relates to MOLT-4 leukemia.
Assay [19] relates to SR leukemia.
For assay [20], the system named is SK-MEL-2 melanoma.

This is part of a sample that, as a whole, favours compounds with a hit. Of some 83,000 tested, about 20% had one in any assay.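 How to read the values: 0–100, growth inhibition (40 = 60% inhibited); 0, no net growth; -100 to 0, cell death (-40 = 40% of starting cells died; -100 = all dead).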 A number with no mark means an inactive call. Calls of active or inactive are those of the source. The calls were made as follows: active = growth percent below 10; inactive = the rest.

For `CN(C)c1ccc(/C=C\c2ccnc3ccccc23)cc1`, the growth was 51.7% in [1]; 40.9% in assay [2]; 79.9% in assay [3]; 73.9% in [4]; 67.3% in assay [5]; 65.2% in [6]. In addition, the growth in assay [7] was 72.8%; in assay [8], 72.7%; in [9] it was 88.7%; in assay [10], 34.5%; in assay [11], 76.1%; in assay [12], 34.6%. Besides, the growth in assay [13] is 55.9%; in assay [14] it was 70.6%; in assay [15], 77.2%; in assay [16], 63.9%; in [17] it was 29.5%; in assay [18], 66.7%. Moreover, the growth in assay [19] was -32.4% (active).

As to `Cc1ccc(C(O)C2=CC(=O)c3ccccc3C2=O)cc1` (stereo not drawn), the growth is 107% in assay [1]; 92.3% in assay [2]; 102% in assay [3]; 96% in [4]; 89.4% in assay [5]; 97.7% in assay [6]. The growth is 90.5% in [7]; 112% in assay [9]; 116% in assay [20]; 91.2% in [10]; 94.9% in assay [11]; 73.2% in assay [12]. In addition, the growth is 118% in [13]; 86.7% in assay [14]; 100% in [15]; 95.9% in [16]; 94.7% in assay [18]; 90% in assay [19].

For `C/C(=N/N=C(N)N)c1ccc(N)cc1`, the growth in assay [1] is 103%; in assay [2], 102%; in assay [3], 96.3%; in assay [4], 99.3%; in assay [5], 92.1%; in [6] it was 107%. Further, the growth was 105% in assay [7]; 96.6% in assay [8]; 110% in assay [9]; 119% in assay [10]; 95.9% in [11]; 69.8% in assay [12]. For the same compound, the growth in [13] was 104%; in assay [14], 102%; in assay [15], 38%; in assay [16] it was 103%; in assay [17] it was 124%; in [18], 109%.

In the case of `O=C1Cc2cc(CCN3CCN(CCOCCO)CC3)c(Cl)cc2N1Cc1ccc(-c2ccccc2-c2nn[nH]n2)cc1`, the growth was 94.2% in [1]; 82.6% in assay [2]; 90.5% in [3]; 94.1% in assay [4]; 56.1% in assay [5]; 100% in assay [6]. Besides, the growth in [7] was 74.9%; in assay [8], 89.7%; in assay [9] it was 101%; in assay [10] it was 47.4%; in assay [11], 86.1%; in assay [12], 79.5%. Moreover, the growth in assay [13] was 111%; in [14], 84.1%; in assay [15], 61%; in assay [16] it was 59.9%.

Turning to `CC/C(=C\c1ccc(N(C)C)cc1)c1ccncc1`, the growth in [1] was 14.6%; in [2] it was 39.2%; in assay [3], 64.5%; in [4], 29.3%; in assay [5], 65.4%; in assay [6] it was 32.5%. Further, the growth is 44% in [7]; 41.5% in assay [8]; 65.4% in assay [9]; 63.5% in [10]; 52.6% in assay [11]; 57.6% in assay [12]. The growth in assay [13] was 73.6%; in [14] it was 59.4%; in [15], 43.4%; in [18] it was 38.7%; in [19], 22.8%.

`Cc1nn(-c2ccccc2)c(Cl)c1C(CC(=O)c1ccc(Cl)cc1)CC(=O)c1ccc(Cl)cc1`: the growth was 77% in [1]; 86.8% in assay [2]; 82.4% in assay [3]; 82.2% in [4]; 73.1% in assay [5]; 89.7% in assay [6]. In addition, the growth is 82.4% in assay [7]; 81.8% in assay [8]; 112% in [9]; 94.8% in [10]; 85.2% in assay [11]; 76.7% in assay [12]. Besides, the growth in assay [13] was 104%; in [14], 88.4%; in assay [15] it was 76.4%; in assay [16] it was 66.9%.

Consider `CC1SC(c2c(Cl)cccc2Cl)N(NC(=O)c2[nH]c3ccc(F)cc3c2-c2ccccc2)C1=O` (stereo not drawn), for which the growth in assay [1] was 34.8%; in [2], -53% (active); in [3], 37.4%; in [4], 10.7%; in assay [5], 32.2%; in [6], 54.6%. For the same compound, the growth in [7] is 74.8%; in assay [9] it was 71.2%; in [20], 72%; in assay [10], 41.8%; in assay [11], 33.9%; in [12], -17.6% (active). Also, the growth was 21.6% in [13]; 34.4% in assay [14]; 56.1% in [17]; 69.1% in [18]; 54.8% in assay [19].

In the case of `O=Cc1c[nH]c2ccc(NC(=O)OCc3ccccc3)cc12`, the growth in assay [1] was 89%; in [2], 87.1%; in assay [3] it was 89%; in [4] it was 78.8%; in assay [5], 48.6%; in assay [6], 99.1%. Also, the growth in assay [7] is 90.4%; in assay [8] it was 105%; in [9], 145%; in assay [10], 106%; in assay [11], 90.3%; in [12] it was 106%. For the same compound, the growth is 88.1% in assay [13]; 108% in assay [14]; 231% in [16]; 83.8% in assay [17]; 152% in [18]; 80.4% in assay [19].

`COc1cc2c(cc1OC)C1CCN3C(=O)CCC3N1CC2` (stereo not drawn): the growth in assay [1] is 109%; in assay [2], 105%; in assay [3] it was 111%; in assay [4], 112%; in assay [5], 107%; in assay [6], 113%. Further, the growth in assay [7] is 97%; in [9], 110%; in assay [20], 119%; in assay [10], 114%; in assay [11], 109%; in assay [12], 99.7%. Also, the growth in assay [13] is 104%; in assay [14] it was 102%; in assay [15] it was 115%; in assay [16], 104%; in [17], 102%; in assay [18], 97.3%. In addition, the growth in assay [19] is 95.8%.
